Compounds with a hit are over-represented: about 2.3% of the library has one in this group of screens.
VDR inhibitor = vitamin D3 receptor (human) inhibition. P11473. VDR-SRC2-3 peptide fluorescence polarization, 2 h. Potency, µM, without a hit: max response, negative = inhibition, usual class: inhibitors. 0.93% of 400,000 active. AID 504847; further: potency means the concentration at half of the fitted maximal effect; on the % scale 0 is the no-effect control and ±100 the full control effect
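Reagent solutions, kept cold and dark, are dispensed first; compounds are then pinned in at 23 nl, plates briefly spun, and incubated 2 h at ambient temperature. Inhibition of VDR–SRC2-3 peptide binding is read by fluorescence polarization.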
Coupling enz = counter-screen for Giardia aldolase inhibitors: coupling enzyme system; activity change, negative = inhibition, % at 58.2 µM, hits read low; 0.67% of 290,000 active; coupling enzyme system counterscreen, AmpLite Red fluorescence; in the data active means activity change below about -30%; further: on the % scale 0 is the no-effect control and ±100 the full control effect
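First, compound is pin-transferred into glyceraldehyde-3-phosphate coupling-enzyme reagent at 57.5 uM final and held 10 min at RT. Next, substrate, coupling system and AmpLite Red are added. After 20 min RT, fluorescence (525/598 nm) is read.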
HTT cytoprotect = Huntington cell model cytoprotection by ATP luminescence. 0.14% of 230,000 active. Potency, µM (top dose mostly 56.4 µM), for inactives: cytoprotection (ATP increase), actives largely listed as activators. PC12 HTT-Q103 induced, cytoprotection, ATP luminescence, 40 h. AID 1471; further: potency means the concentration at half of the fitted maximal effect; % of control where 0% means no effect; nearly all actives have a fitted effect of over 45% in size
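Huntington model: PC12 line, ecdysone-inducible HTTQ103 exon1–GFP, tebufenozide 100 nM. Test articles in a dose series. Endpoint luminescence from cellular ATP.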
KDM4E inh = inhibitors of human JMJD2E histone demethylase; JMJD2E catalytic domain, FDH-coupled NADH fluorescence (FDH is formaldehyde dehydrogenase); AID 2147; Potency, µM (top dose mostly 57.1 µM), without a hit: at the top dose activity change, negative = inhibition, actives largely listed as inhibitors; 1.6% of 230,000 active; active means well fitted inhibition curve with a large enough effect, not every such curve was filed as active; inconclusive means small, poorly fitted or top-dose-only effect, or another doubt; inactive means no such curve, though single readings can be large or run the other way;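 further: potency means the concentration at half of the fitted maximal effect; 0% = wells with enzyme and -100% = buffer wells without enzyme; nearly all actives have a fitted effect of over 50% in size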
Target sequence (B2RXH2 1-337 limits assumed): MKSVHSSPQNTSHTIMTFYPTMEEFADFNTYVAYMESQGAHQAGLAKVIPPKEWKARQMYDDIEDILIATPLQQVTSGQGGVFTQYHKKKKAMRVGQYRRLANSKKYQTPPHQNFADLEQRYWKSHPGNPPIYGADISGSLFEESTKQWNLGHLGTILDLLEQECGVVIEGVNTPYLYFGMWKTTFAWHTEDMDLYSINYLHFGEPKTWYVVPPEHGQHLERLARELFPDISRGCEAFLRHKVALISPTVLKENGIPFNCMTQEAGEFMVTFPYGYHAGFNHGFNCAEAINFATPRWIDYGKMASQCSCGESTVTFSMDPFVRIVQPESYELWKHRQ
HTT aggregate = mutant huntingtin aggregation inhibition; Potency, µM (highest dose often 46.1 µM), without a hit: top-dose activity change, negative = inhibition, most hits filed as inhibitors; PC12 HttQ103-GFP aggregates, Acumen cytometry, 40 h; 1.1% of 220,000 active; further: potency means the concentration at half of the fitted maximal effect; on the % scale 0 is the no-effect control and ±100 the full control effect; nearly all actives have a fitted effect of over 60% in size
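Steps: seed 1500 PC12 HTTQ103-GFP cells/well; add tebufenozide, 100 nM final; add compound titration; add ATPLite reagent; quantify GFP aggregates by laser scanning cytometry.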
GoLoco inh red = RGS12 GoLoco-Gai1 interaction inhibition; AID 880; Potency, µM (top dose mostly 61.6 µM), inactives show at the top dose activity, negative = inhibition, usual class: inhibitors; Gai1:RGS12 GoLoco peptide FP, rhodamine, 10 min; P63096; 0.44% of 230,000 active; active means well fitted inhibition curve with a large enough effect, not every such curve was filed as active; inactive means no such curve, though single readings can be large or run the other way; further: potency means the concentration at half of the fitted maximal effect; on the % scale 0 is the no-effect control and ±100 the full control effect; nearly all actives have a fitted effect of over 30% in size
VDR inh confirm = confirmation of human vitamin D receptor inhibitors. shares compounds with VDR inhibitor. VDR-coactivator inhibition assay, qHTS confirmation. Potency, µM, hits mostly inhibitors. 89% of 840 active. AID 602199; further: potency means the concentration at half of the fitted maximal effect
VDR FP = confirmation of human VDR-coactivator binding inhibitors, fluorescein label. shares compounds with VDR inhibitor. VDR-coactivator binding, fluorescein fluorescence polarization. Potency, µM (highest dose often 57.1 µM), without a hit: top-dose activity change, negative = inhibition, usual class: inhibitors. 48% of 840 active; further: potency means the concentration at half of the fitted maximal effect
VDR bla = inhibits human VDR in beta-lactamase reporter cells | shares compounds with VDR inhibitor | VDR beta-lactamase reporter cells, FRET ratio; cells co-treated with VDR agonist LG190178 | Potency, µM (titrated, usually from 46.1 µM), without a hit: at the top dose activity change, negative = inhibition, most hits filed as inhibitors | 23% of 840 active | AID 602202; further: potency means the concentration at half of the fitted maximal effect; on the % scale 0 is the no-effect control and ±100 the full control effect
VDR viability = cell toxicity, VDR inhibitor hit counter-screen. shares compounds with VDR inhibitor. cytotoxicity counter-screen, cell viability, qHTS. Potency, µM (doses to about 48.3 µM), for inactives: at the top dose activity change, negative = cytotoxicity, hits mostly cytotoxic. 18% of 840 active. AID 602204;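 further: potency means the concentration at half of the fitted maximal effect; plate controls were DMSO for no effect and high-concentration cycloheximide for full effect; nearly all actives have a fitted effect of over 75% in size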
* marks the source's active call; other numbers are inactive results; ? = inconclusive; nt = not tested or not shown; [ ] = dose if it differs, or a comment. Unless noted, the call rests on the fitted dose curve; in most records, active means well fitted curve in the direction sought with a large enough effect; inconclusive means small, poorly fitted or top-dose-only effect, or another doubt; inactive means no such curve, though single readings can be large; an effect the other way counts as inactive or inconclusive.

SMILES	VDR inhibitor	Coupling enz	HTT cytoprotect	KDM4E inh	HTT aggregate	GoLoco inh red	VDR inh confirm	VDR FP	VDR bla	VDR viability
COc1ccc(NC(=O)C2CCCN(c3nn4c(=O)cc(C)nc4s3)C2)c(OC)c1 (stereo unspecified)	-5%	1	nt	nt	nt	nt	nt	nt	nt	nt
Cc1ccc(CSC2=NS(=O)(=O)c3ccccc32)cc1	32µM*	nt	nt	nt	nt	nt	14*	8.9µM*	-7%	-7%
CN1C(=O)C(Cl)(Cl)C(=O)c2ccccc21	4µM*	-75*	-6%[10 µM]	?	?	-5%	3.4*	?	3%	-1%
CCOc1ccccc1NC(=O)c1nc(S(=O)(=O)Cc2cccc(C)c2)ncc1Cl	16µM*	nt	nt	nt	nt	nt	8.4*	?	3.3µM*	7.3µM*
N[C@H](CCC(=O)NCS(=O)(=O)O)C(=O)O	nt	nt	9%[1.9 µM]	nt	nt	nt	nt	nt	nt	nt
COc1cccc(C(=O)NCC(c2ccc3c(c2)OCO3)N2CCN(C)CC2)c1 (stereo unspecified)	2%	nt	nt	nt	nt	nt	nt	nt	nt	nt
Oc1[nH]c2ccccc2c1C=Nc1ccccc1	-10%	-1	-1%[10 µM]	9%	5%[9.22 µM]	-3%	nt	nt	nt	nt
N=c1ccn(Cc2ccccc2Cl)cc1	7%	4	-44%	-3%	?	-6%	nt	nt	nt	nt
C=CC1=C2C=C(C3CC3)N(CCOC)C=C2C(=O)C(C)(OC(=O)c2ccco2)C1=O (stereo unspecified)	nt	-29	5%[10 µM]	-23%[11.4 µM]	nt	-1%[14.2 µM]	nt	nt	nt	nt
COc1cccc(C(=O)Oc2ccccc2/C=C\C(=O)c2cc3ccccc3o2)c1	?	-4	16%[10 µM]	-2%	5%	-17%	2.8*	3.2µM*	?	-22%
Cc1ccc(OCCN2C(=O)C(=O)c3cccc(C)c32)cc1	-16%	0	8%[10 µM]	14%	1%[9.22 µM]	5%	nt	nt	nt	nt
CCOC(=O)c1c(C2COc3ccccc3O2)csc1NC(=O)c1ccco1 (stereo unspecified)	?	-4	-20%[0.074 µM]	?	17%	-27%	?	2.2µM*	-25%	-4%
CC(C)(C)C(=O)Cn1c(=O)n(-c2ccc(Cl)c(Cl)c2)c(=O)c2c3c(sc21)CCCC3	-4%	nt	nt	nt	nt	nt	nt	nt	nt	nt
CC(C)(C)c1ccc(Cn2nnc3c(=O)[nH]c(C4CCCN(C(=O)Cc5cccs5)C4)nc32)cc1 (stereo unspecified)	-2%	4	23%[10 µM]	-2%	-18%	21%	nt	nt	nt	nt
CN(CCO)c1cc(Sc2nc3ccccc3s2)c2nonc2c1[N+](=O)[O-]	25µM*	-7	-73%	-4%	5%	-30%	6.7*	3.5µM*	?	3.2µM*
CC(=O)OCC1=C(C(=O)O)N2C(=O)C(NC(=O)COc3ccc(F)cc3)C2SC1 (stereo unspecified)	7%	nt	nt	nt	nt	nt	nt	nt	nt	nt
O=c1cc(-c2ccccc2)oc2c(O)c(O)ccc12	13µM*	-9	-205%	7.9µM*	nt	-9%	20*	25µM*	23µM*	?
CC1=NOC(=O)/C1=C\c1ccc(-c2ccc(Br)cc2)o1	?	1	-28%	?	-14%	8%	3.2*	?	1%	-18%
COc1cc(/C=C/C(=O)c2ccc(F)cc2)cc(OC)c1OC	32µM*	-21	-46%	16%	17%	7%	21*	?	?	?
O=c1c(Cl)c(Cl)cnn1Cc1nnc(-c2ccc(Cl)cc2)o1	?	3	-188%	-4%	?	8%	?	?	?	?
CCOC(=O)c1c(-c2ccc(C)s2)csc1N	79µM*	-41*	-45%	1%	8%	12%	19*	11µM*	11%	23%
CC(OC(=O)c1ccc2ccccc2c1)C(=O)N(C)Cc1ccccc1 (stereo unspecified)	-5%	nt	nt	nt	nt	nt	nt	nt	nt	nt

Screening data (PubChem BioAssay)
